Laboratory results as given in PubChem BioAssay AID602193 (The Scripps Research Institute Molecular Screening Center, 2012).
About 410 (26%) of roughly 1,600 compounds were called active.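 Rule for the calls: active = mean inhibition over triplicates above the low-control well mean plus 3 SD, set per campaign (cut at about 13% in these data); inactive = the rest.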 What follows is part of a selection rich in actives, with near analogues and random picks from the rest.

Assay: nonselective cAMP signaling inhibitors, parental cells, counter-screen for MC4R biased antagonist project, cell-based, TR-FRET, U2OS, forskolin, triplicate (AID 602193);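 note: signal is single emission at 671 nm which falls as cellular cAMP rises; 0% = forskolin-stimulated wells and 100% = buffer without forskolin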
Conditions: LANCE TR-FRET, at 6.5 µM, active compounds read high

SMILES | inhibition
Cc1cccc(N2C(=O)NC(=O)/C(=C\c3cnn(-c4ccccc4)c3)C2=O)c1 | 14.2% (active)
COc1cccc(N2C(=O)NC(=O)/C(=C\c3ccc([N+](=O)[O-])s3)C2=O)c1 | 0.64% (inactive)
